From PubChem
Shown are actives, neighbours in structure and some others; about 0.84% of the full set was active somewhere.
NCOA1 inh: human NCOA1 inhibition; inhibition, % at 3.6 µM; Q15788; AID 588354; 0.12% of 360,000 active; HEK293 GAL4-SRC1 luciferase reporter, luminescence;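 active = inhibition above the campaign mean plus 3 SD, with each screening campaign given its own cutoff, cut at about 60% in these data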;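 also: 0% = DMSO treated cells and 100% = gossypol at 36 µM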
NCOA3 inh: inhibits human SRC3 coactivator. Q9Y6Q9. HEK293 GAL4-SRC3 luciferase reporter, luminescence. inhibition, % at 3.6 µM. 0.17% of 360,000 active;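 active = inhibition above a per-campaign cutoff, the mean of all compounds plus 3 SD, cut at about 60% in these data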;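 also: 0% = DMSO-treated cells and 100% = gossypol-treated cells at 36 µM; higher means less SRC3-driven luciferase light from the GAL4 reporter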
COUP-TFII inh: inhibitors of human COUP-TFII (NR2F2); inhibition, % at 8.6 µM; 0.7% of 370,000 active; P24468; HEK293T NGFI-A luciferase reporter, luminescence;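 active = inhibition above a per-plate cutoff, mean inhibition of test wells between control levels plus 3 SD, cut at about 38% in these data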;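 also: cells cotransfected with COUP-TFII expression vector driving the NGFI-A reporter; 0% = median of COUP-TF2 test wells and 100% = reporter-only cells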
LRH-1 inv ag: NR5A2 inverse agonism in reporter assay; HEK293T StAR-luciferase reporter, LRH-1 transfected, 24 h; O00482; 0.13% of 360,000 active; inhibition, % at 3.6 µM;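 active = inhibition above the mean inhibition of all tested compounds plus 3 SD, cut at about 73% in these data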;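 also: 0% = DMSO wells and 100% = reporter-only cells lacking LRH-1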
SRC2 inh: inhibits human steroid receptor coactivator 2; inhibition, % at 9 µM; HEK293 GAL4-SRC2 luciferase reporter, luminescence; AID 651957; Q15596; 0.17% of 370,000 active;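 active = inhibition above the mean inhibition of all tested compounds plus 3 SD, set per campaign, cut at about 52% in these data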;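 also: 0% = DMSO treated cells and 100% = cells given Gossypol at 36 µM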
VP16 Luc counter: counter-screen for COUP-TFII antagonists: inhibitors of VP16 | shares compounds with COUP-TFII inh | HEK293 Gal4-VP16 luciferase reporter, luminescence | inhibition, % at 8.5 µM | 25% of 2,500 active | AID 687007; in the data active = inhibition above about 13%
COUP-TFII conf: confirmation of human COUP-TFII (NR2F2) inhibitors. shares compounds with COUP-TFII inh. HEK293 NGFI-A luciferase reporter, luminescence. inhibition, % at 8.5 µM. 45% of 2,500 active. AID 687008;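 active = mean inhibition over three repeats above a set limit taken from the earlier primary screen, cut at about 38% in these data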;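 also: 100% = cells given the luciferase reporter alone without the COUP-TF2 vector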
The depositor's hits bear a star.

For C(=C\c1ccccc1)/CN1CCN(C(c2ccnc3ccccc23)c2nnnn2C2CCCC2)CC1 (centres undefined) the results were NCOA1 inh 4.2, NCOA3 inh 8.4, COUP-TFII inh 9.4, LRH-1 inv ag 24.4 and SRC2 inh 14.6.
For S=C(NCC1CCCO1)N1CCN(c2nc(-c3ccc(Cl)cc3)cs2)CC1 (centres undefined) the results were NCOA1 inh 0.1, NCOA3 inh 22.0, COUP-TFII inh 59.4*, LRH-1 inv ag 4.3, SRC2 inh 26.8, VP16 Luc counter -1.3 and COUP-TFII conf 28.2.
COc1ccc(N2C(=O)c3n[nH]c(C)c3C2c2cccc(C(F)(F)F)c2)cc1 (centres undefined) was read as COUP-TFII inh 28.3 and SRC2 inh -17.4.
Screening CC1(C(=O)Nc2ccc3[nH]ncc3c2)CCN1C(=O)C1(c2ccccc2)CC1 (centres undefined) returned NCOA1 inh 12.2, NCOA3 inh 17.7, COUP-TFII inh -6.3, LRH-1 inv ag -8.3 and SRC2 inh 6.2.
Screening COCCN=c1scc(-c2ccc3c(c2)NC(=O)CO3)n1/N=C(\C)c1ccc(O)cc1 returned NCOA1 inh -7.8, NCOA3 inh 15.1, COUP-TFII inh 37.9*, LRH-1 inv ag 11.3, SRC2 inh 23.1, VP16 Luc counter -8.4 and COUP-TFII conf 0.4.
`COc1ccc(CCN(Cc2cccs2)S(=O)(=O)c2ccccc2)cc1OC` gave COUP-TFII inh 8.4 and SRC2 inh -2.1.
Screening COc1ccc(CCN(Cc2cccs2)S(=O)(=O)c2ccc(F)cc2)cc1OC returned COUP-TFII inh 47.4*, SRC2 inh 31.4, VP16 Luc counter 4.4 and COUP-TFII conf 13.8.
Screening O=C(NC1CCCc2c1cnn2-c1ccc(F)cc1F)c1cccs1 (centres undefined) returned COUP-TFII inh 28.9.
Cn1nnnc1SCc1nc2scc(-c3ccc(Cl)cc3)c2c(=O)[nH]1 was read as NCOA1 inh 14.1, NCOA3 inh 10.3, COUP-TFII inh 46.3*, LRH-1 inv ag 18.2, SRC2 inh -4.5, VP16 Luc counter -8.8 and COUP-TFII conf 14.6.
Screening O=C(COc1ccc(Cl)cc1)Nc1ccc(C(=O)NCc2cccnc2)cc1 returned NCOA1 inh 4.1, NCOA3 inh 34.4 and LRH-1 inv ag 35.6.
`Cc1ccc(NC(=O)CSc2ncnc3ccccc23)cc1S(=O)(=O)N1CCCCC1` gave NCOA1 inh -9.3, NCOA3 inh 17.9, COUP-TFII inh 38.8*, LRH-1 inv ag -24.8, SRC2 inh 36.4, VP16 Luc counter -6.9 and COUP-TFII conf 7.8.
CC(C)(N[C@@H](Cc1c[nH]c2ccccc12)C(=O)NCC(c1ccccc1)c1ccccc1)C(=O)NC1CCCCC1 was read as COUP-TFII inh 12.0.
Screening N=c1c2c(n(Cc3ccc(Cl)cc3)c3c1CCC3)CCC2 returned NCOA1 inh 48.4, NCOA3 inh 69.6*, COUP-TFII inh 66.9*, LRH-1 inv ag 91.9*, SRC2 inh 1.7, VP16 Luc counter 4.0 and COUP-TFII conf 46.2*.
For Cc1cccc(-c2cc(NC=O)c3ncc(-c4cccc(C(=O)N(C)C)c4)n3c2)c1 the results were NCOA1 inh -1.1, NCOA3 inh -0.3, COUP-TFII inh 5.0, LRH-1 inv ag -10.4 and SRC2 inh 10.4.
Screening C[C@H](O)[C@@H]1C(=O)N2CCc3c([nH]c4c(-c5ccccc5)cccc34)[C@@H]2C[C@@H]1N(C)C(=S)NCCc1ccccc1 returned COUP-TFII inh -0.8 and SRC2 inh -29.6.
Screening COc1ccc2nc(NC(=O)C3CCN(S(=O)(=O)c4cccc5nsnc45)CC3)sc2c1 returned NCOA1 inh -0.9, NCOA3 inh 17.7, COUP-TFII inh 77.6*, LRH-1 inv ag 14.3, SRC2 inh 49.2, VP16 Luc counter 4.8 and COUP-TFII conf 50.8*.
